Assay outcomes as filed in PubChem.
HT1080NT lethal: kills 2HG-producing HT-1080-NT fibrosarcoma cells. HT-1080-NT fibrosarcoma viability, CellTiter-Glo ATP luminescence, 48 h. Potency, µM (highest dose often 46.1 µM), usual class: cytotoxic. 1.6% of 360,000 active. AID 686970;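 also: NT is the 2HG producing partner of a matched IDH1 knockdown line; nearly all actives have a fitted effect of over 55% in size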
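HT-1080-NT fibrosarcoma cells (2HG-overproducing), 750 cells/well in RPMI with 5% FBS, dosed after 2 h and incubated 48 h at 37C. CellTiter-Glo luminescence normalized to DMSO and no-cell wells; concentration-response curves fitted and classed.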
MCF10A rereplic: inducers of DNA re-replication in MCF 10A breast cells. MCF 10A DNA re-replication, Hoechst nuclear intensity, 48 h. Potency, µM (titrated, usually from 46.1 µM), most hits filed as activators. 2.9% of 350,000 active. AID 624296; also: nearly all actives have a fitted effect of over 50% in size
KB-V1 cytotox: kills drug-selected multidrug resistant KB-V1 cells. KB-V1 MDR cells viability, CellTiter-Glo, 72 h. Potency, µM (titrated, usually from 46.1 µM), most hits filed as cytotoxic. 3.4% of 400,000 active. AID 1347076; also: nearly all actives have a fitted effect of over 60% in size
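In this primary screen, KB-V1 cells overexpressing P-gp are incubated with library compounds (lowest to highest concentration) for 72 h at 37 degrees C before a luminescent ATP viability read.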
SW480 rerep: DNA re-replication induction in SW480 cells; SW480 DNA re-replication, Hoechst DNA content imaging, 48 h; Potency, µM (top dose mostly 46.1 µM), hits mostly activators; 1.8% of 340,000 active; AID 624297; also: nearly all actives have a fitted effect of over 55% in size
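DNA re-replication was detected as more nuclei of elevated Hoechst intensity after 48 hr exposure to compound (23 nL pinned per well of 250 cells).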
HT1080 IDH1KD tx: kills HT-1080 cells with IDH1 knockdown; 2% of 360,000 active; Potency, µM (series often up to 46.1 µM), usual class: cytotoxic; HT-1080 IDH1 knockdown viability, ATP luminescence, 48 h
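% activity derives from luminescence (CellTiter-Glo), normalised to DMSO and no-cell wells. HT-1080-IDH1KD cells, 750/well, had 48 h compound exposure at 37 °C.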
KB-3-1 cytotox: kills parental KB-3-1 adenocarcinoma cells; Potency, µM (doses to about 46.1 µM), hits mostly cytotoxic; KB-3-1 viability, CellTiter-Glo ATP luminescence, 72 h; 1.4% of 400,000 active; also: nearly all actives have a fitted effect of over 60% in size
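KB-3-1 cells, DMEM (no phenol red) + 10% FBS; compound by pin transfer, 72 h, 37 °C. Readout: CellTiter-Glo luminescence after 10 min. Data normalized, curve-fitted.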
Numbers stand for hits; 0 = inactive; ? = inconclusive; - = not tested or not shown; ! = a repeat was not active; [ ] = remark or other dose. An excerpt weighted towards active compounds, which were near 8% of everything screened. Calls follow the shape of the dose curve; as a rule, active = well fitted curve in the direction sought with a large enough effect; inconclusive = small, poorly fitted or top-dose-only effect, or another doubt; inactive = no such curve, though single readings can be large; an effect the other way counts as inactive or inconclusive.

SMILES	HT1080NT lethal	MCF10A rereplic	KB-V1 cytotox	SW480 rerep	HT1080 IDH1KD tx	KB-3-1 cytotox
COc1cc(C2=NOC(C(=O)Nc3ccc(C)cc3)C2)cc(OC)c1OC (stereo not drawn)	0	0	0	0	0	0
O=C(N/N=C/c1c[nH]c2ccccc12)c1ccn[nH]1	0	0.58µM	0	0	0	0
O=C1[C@@H]2C[C@@H]3C[C@H]1C[C@@](O)(C3)C2	-	0	-	0	-	-
CCOC(=O)C1=C(Cc2ccc(OC)cc2)C(=O)c2ccccc2C1=O	10µM	0	0	6.51µM	7.94µM	0
CC1CC(C)CN(CCCNC(=O)c2cc3c(s2)-c2ccccc2OC3)C1 (stereo not drawn)	18µM	?	0	0	18µM	?
Oc1ccccc1N=N/C(=N/Nc1ccccc1O)c1ccccc1	0	0	0	0[9.22 µM]	0	0
CCOc1ccc(OCC(=O)NCCS(=O)(=O)N2CCN(c3cccc(Cl)c3)CC2)cc1	-	-	0	-	-	0
Cc1ccc(S(=O)(=O)NCCC(c2ccc(F)cc2)c2ccco2)cc1 (stereo not drawn)	0	?	21µM	0	0	?
COCc1c(C#N)c(NCc2cc(OC)c(OC)c(OC)c2)nc(C)c1[N+](=O)[O-]	0	?	5.17µM	0	0	?
COc1cccc(NC(=O)CCC(=O)N2Cc3ccccc3Oc3ncccc32)c1	-	-	0	-	-	0
O=C(C1CCCN(Cc2ccccc2)C1)N1CCc2ccccc2C1 (stereo not drawn)	0	0	23µM	0	0	0
Cc1cccnc1C(NC(=O)C1CCN(Cc2ccc(Cl)cc2)CC1)c1ccccc1 (stereo not drawn)	?	-	0	-	?	0
Cc1cccc(OCCSc2nc(N)cc(N)n2)c1	0	?	?	16µM	0	?
O/C(=C\c1nc2ccccc2[nH]1)c1cccs1	0	?	0	?	?	0
COc1ccc(-c2nc3ccc(C4=C(C)CC(=O)NN4)cc3[nH]2)cc1	-	?	-	19µM	-	-
CC(C)C(=O)N1CCC1(C)C(=O)Nc1ccc(-n2cccc2)cc1 (stereo not drawn)	0	-	0	-	0	0
COc1ccc(CNC(=O)C2CCCN(S(=O)(=O)c3ccc4c(c3)CCCN4C(C)=O)C2)cc1 (stereo not drawn)	0	0	0	0	0	20.6µM!
COc1ccc(OC)c(C(=O)Cn2nnc(-c3ccc(N4CCOCC4)cc3)n2)c1	0	?	0	0	0	21µM
Cc1cccnc1C(NC(=O)C1CCN(CCOc2ccc(Cl)cc2Cl)CC1)c1ccc(Cl)cc1 (stereo not drawn)	0	-	?	-	0	?
O=C(c1ccco1)N1CCN(C(=O)N2CCOCC2)CC1	0	?	0	0.164µM	0	0
COC(=O)c1sc(-c2ccccc2)cc1NC(=O)c1cccc(Cl)c1	-	-	0	-	-	0
Cc1c(NS(=O)(=O)c2ccc(C(C)(C)C)cc2)c(=O)n(-c2ccccc2)n1C	-	-	0	-	-	0
CC(=O)n1cc(/C=N/NC(=O)c2ccccc2O)c2ccccc21	0	0	0	0	0	0
O=C(Nc1nccs1)[C@@H]1CC=C[C@@H]2CCN(Cc3ccc(Cl)c(Cl)c3)C(=O)[C@@H]21	-	-	?	-	-	0
CCOC(=O)c1c(C)n(C)c2ccc(O)c(CN(C)C)c12	0	?	0	0	0	?
SMILES	HT1080NT lethal	MCF10A rereplic	KB-V1 cytotox	SW480 rerep	HT1080 IDH1KD tx	KB-3-1 cytotox
Cc1ncc(CO)c2c1Oc1nc(-c3ccccc3)nc(SCC(=O)N3CCOCC3)c1C2	0	0	0	0	0	0
Cc1ccc(SC(C)C(=O)Nc2ccccc2-c2ccccc2)cc1 (stereo not drawn)	0	0	21µM	?	0	0
Cc1ccc(-c2nnc(SCC(=O)NC(C)(C)C)nc2-c2ccc(C)cc2)cc1	-	-	0	-	-	0
Cc1ccc(C(=O)Nc2ccc3c(c2)OCO3)cc1	?	0	?	0	0	0
COc1ccc(NC(=O)C(NC(=O)c2ccccc2)C(C)C)cc1 (stereo not drawn)	0	0	20.6µM	0	?	0
COc1ccc(CNC(=O)C/C(C)=N/NC(=O)C23CC4CC(CC(C4)C2)C3)cc1	0	0	0	0	0	0
